This assay is described as follows: NCI Yeast Anticancer Drug Screen. Data for the rad50 strain (AID 155).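 Note: 0% = growth of vehicle-only cultures of the same strain.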 To be noted: S. cerevisiae rad50 strain growth inhibition, stronger effect = higher value. The method, then: Growth inhibition of yeast strains with defined genetic alterations is measured as a screen for potential anti-cancer activity. Selected strains with alterations in DNA damage repair or cell cycle control were exposed to compounds and growth inhibition was measured relative to vehicle treated controls. The strain used in this assay is rad50

Where [1] appears, read: at 5.0 µM (retest, dose inferred, filed as 0.5).
Setting [2] is: at 50.0 µM (retest, dose inferred, filed as 5.0).

“And” between values parts separate entries of the source, which are not always exact repeats. Identical values can stand only once. The panel holds about 79,000 compounds, 15% with a hit somewhere; the sample as a whole holds those more often. The source holds several records for some structures; these can differ, active in one and inactive in another. The source made the active and inactive calls. Cut-off read from the data, not from the text of the source: active = growth inhibition above about 70%; inactive = the rest.

For the compound `COc1cc(/C=N/Nc2nnc3c4ccccc4c4ncccc4c3n2)cc(OC)c1OC`, the growth inhibition by setting is: (at 1.2 µM) 18% (inactive); (at 3.7 µM) 36% (inactive); under setting [1], 4% (inactive); (at 11.0 µM) 66% (inactive); (at 33.0 µM) 81% (active); under setting [2], 62% (inactive). The growth inhibition is, setting by setting: (at 50.0 µM) 93% (active); (at 100.0 µM) 86% (active).
Consider `O=C1N=C2SC=C(NC(=S)Nc3ccccc3)N2NC12c1ccccc1-c1ccccc12`, for which the growth inhibition is 6% (inactive) (at 1.2 µM); 0% (inactive) (at 3.7 µM); 1% (inactive) under setting [1]; 4% (inactive) (at 11.0 µM); 49% (inactive) (at 33.0 µM); 48% (inactive) under setting [2]. Also, the growth inhibition was 78% (active) (at 50.0 µM) and 76% (active) (at 100.0 µM).
For `COc1ccc(C2C3=C(COC3=O)OC(C)(C)Oc3cc4c(cc32)OCO4)cc1OC` (stereo not given), the growth inhibition runs as follows: (at 1.2 µM) 15% (inactive); (at 3.7 µM) 26% (inactive); under setting [1], 0% (inactive); (at 11.0 µM) 33% (inactive); (at 33.0 µM) 57% (inactive); under setting [2], 91% (active). Moreover, the growth inhibition reads like this: (at 50.0 µM) 97% (active); (at 100.0 µM) 90% (active).
With `CC12C(=O)OC(=O)C(c3ccccc31)c1ccccc12`, the growth inhibition is -18% (inactive) (at 1.2 µM); -17% (inactive) (at 3.7 µM); 43% (inactive) under setting [1]; -16% (inactive) (at 11.0 µM); -16% (inactive) (at 33.0 µM); 21% (inactive) under setting [2]. In addition, the growth inhibition (at 50.0 µM) is 98.3% (active) and the growth inhibition (at 100.0 µM) was 20% (inactive).
Turning to `c1ccc(-c2cnc3ccccc3c2)cc1`, the growth inhibition by setting is: (at 1.2 µM) -5% (inactive); (at 3.7 µM) -3% (inactive); under setting [1], -151% (inactive) and -148% (inactive); (at 11.0 µM) 14% (inactive); (at 33.0 µM) 47% (inactive); under setting [2], 37% (inactive) and 47% (inactive). The growth inhibition (at 50.0 µM) is 70.1% (active) and 62.7% (inactive); the growth inhibition (at 100.0 µM) is 99% (active).

These data come from PubChem BioAssay (NCI).
